Columns and labels:
[1] = tested on: Botulinum neurotoxin type F light chain protease (Clostridium botulinum); assay: Clostridium botulinum type F light chain protease inhibitors, microsphere substrate cleavage, validation (AID 588459); conditions: multiplex microsphere protease substrate cleavage assay, flow cytometry; at 10 µM; stronger effect = higher value
[2] = biological target: Botulinum neurotoxin type A (Clostridium botulinum) (UniProt P0DPI0); assay: BoNT/A light chain protease inhibitors, biochemical, multiplex microsphere flow cytometry, validation set (AID 588460); conditions: at 10 µM, stronger effect = higher value
[3] = biological target: Lethal factor (Bacillus anthracis) (UniProt P15917); assay: Bacillus anthracis lethal factor inhibition, microsphere flow cytometry protease assay, validation at 10 µM (AID 588461); conditions: multiplex microsphere protease cleavage assay, stronger effect = higher value

Measured: inhibition

Botulinum neurotoxin type A (Clostridium botulinum), sequence (P0DPI0 whole entry, looked up): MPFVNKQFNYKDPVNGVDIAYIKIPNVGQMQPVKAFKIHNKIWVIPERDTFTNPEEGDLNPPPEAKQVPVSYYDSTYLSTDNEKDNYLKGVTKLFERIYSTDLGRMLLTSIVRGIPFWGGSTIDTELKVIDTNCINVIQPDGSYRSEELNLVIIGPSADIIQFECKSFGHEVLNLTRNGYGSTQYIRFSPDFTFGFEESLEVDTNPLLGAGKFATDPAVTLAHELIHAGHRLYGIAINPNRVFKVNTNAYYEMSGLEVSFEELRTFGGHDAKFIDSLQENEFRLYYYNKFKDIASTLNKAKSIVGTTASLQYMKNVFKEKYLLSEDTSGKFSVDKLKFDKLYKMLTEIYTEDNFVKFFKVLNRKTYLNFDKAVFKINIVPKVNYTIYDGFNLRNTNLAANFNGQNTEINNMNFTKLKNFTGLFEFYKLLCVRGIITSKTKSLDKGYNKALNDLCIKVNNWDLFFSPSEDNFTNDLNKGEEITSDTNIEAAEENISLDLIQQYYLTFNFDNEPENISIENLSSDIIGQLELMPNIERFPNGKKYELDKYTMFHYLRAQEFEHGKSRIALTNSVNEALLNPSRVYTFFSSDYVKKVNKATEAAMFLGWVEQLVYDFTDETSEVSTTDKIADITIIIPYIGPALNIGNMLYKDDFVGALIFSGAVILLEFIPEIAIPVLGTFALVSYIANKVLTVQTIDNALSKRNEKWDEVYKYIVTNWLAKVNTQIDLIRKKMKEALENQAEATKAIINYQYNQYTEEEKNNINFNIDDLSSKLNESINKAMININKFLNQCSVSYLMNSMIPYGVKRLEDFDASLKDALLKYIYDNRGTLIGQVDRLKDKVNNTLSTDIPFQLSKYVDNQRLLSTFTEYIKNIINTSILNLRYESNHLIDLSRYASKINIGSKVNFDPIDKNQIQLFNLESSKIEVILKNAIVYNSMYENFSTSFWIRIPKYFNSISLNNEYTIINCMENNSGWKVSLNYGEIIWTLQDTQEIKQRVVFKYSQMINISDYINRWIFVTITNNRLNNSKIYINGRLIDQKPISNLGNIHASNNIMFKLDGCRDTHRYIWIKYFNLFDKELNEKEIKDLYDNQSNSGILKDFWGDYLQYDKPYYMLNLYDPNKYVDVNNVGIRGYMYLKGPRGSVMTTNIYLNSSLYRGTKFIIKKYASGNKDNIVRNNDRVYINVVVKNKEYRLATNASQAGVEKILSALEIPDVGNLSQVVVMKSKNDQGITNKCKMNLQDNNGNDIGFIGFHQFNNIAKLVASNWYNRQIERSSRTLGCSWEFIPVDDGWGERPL
Lethal factor (Bacillus anthracis), sequence (P15917 whole entry, looked up): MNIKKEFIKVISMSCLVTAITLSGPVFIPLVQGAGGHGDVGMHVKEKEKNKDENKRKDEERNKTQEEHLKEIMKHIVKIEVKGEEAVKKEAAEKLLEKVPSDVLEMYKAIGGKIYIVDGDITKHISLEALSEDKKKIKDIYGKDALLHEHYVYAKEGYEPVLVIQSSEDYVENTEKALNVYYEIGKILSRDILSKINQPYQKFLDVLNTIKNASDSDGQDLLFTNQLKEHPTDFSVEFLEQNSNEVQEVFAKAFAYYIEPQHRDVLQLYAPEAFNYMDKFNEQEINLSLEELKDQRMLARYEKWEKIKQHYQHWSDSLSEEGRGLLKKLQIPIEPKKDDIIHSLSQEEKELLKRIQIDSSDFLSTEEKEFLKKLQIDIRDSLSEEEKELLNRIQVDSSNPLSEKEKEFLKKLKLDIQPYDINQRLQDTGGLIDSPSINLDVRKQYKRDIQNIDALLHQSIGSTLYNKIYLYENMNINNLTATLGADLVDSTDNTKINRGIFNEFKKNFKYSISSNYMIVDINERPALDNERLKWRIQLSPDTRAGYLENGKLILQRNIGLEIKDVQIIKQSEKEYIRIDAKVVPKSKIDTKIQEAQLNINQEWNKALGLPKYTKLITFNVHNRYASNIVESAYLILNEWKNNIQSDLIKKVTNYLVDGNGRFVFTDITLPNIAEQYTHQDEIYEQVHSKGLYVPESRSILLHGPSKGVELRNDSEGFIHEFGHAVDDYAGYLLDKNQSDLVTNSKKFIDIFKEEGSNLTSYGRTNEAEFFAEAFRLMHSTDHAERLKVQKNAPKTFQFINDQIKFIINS

O=C(O)c1ccccc1Nc1cccc(C(F)(F)F)c1
inactive: [1] -4.2% | [2] -0.9% | [3] 1.9%

CC(C(=O)O)c1ccc(-c2ccccc2)c(F)c1 (centres undefined)
inactive: [1] 5.7% | [2] 0.5% | [3] 5.7%

CC1(C)CC(=O)c2cn3c(nc2C1)nc1ccccc13
inactive: [1] 1% | [2] -0.2% | [3] 0%

CC(C)(CO)CNC(=O)CC1C(=O)NCCN1CC(c1ccccc1)c1ccccc1 (centres undefined)
inactive: [1] 0.8% | [2] -0.4% | [3] 0.3%

C[C@H]1O[C@H]1P(=O)(O)O
inactive: [1] -0.1% | [2] 1.1% | [3] -2%

CC(=O)c1cccc(NC(=O)N[C@@H](CC(C)C)C(=O)O)c1
inactive: [1] -0.3% | [2] -1.7% | [3] -2.8%

CC1(C)CC(CC(=O)Nc2nccs2)(c2ccccc2)CCO1 (centres undefined)
inactive: [1] 3.8% | [2] 0.5% | [3] -1.9%

N#C/C(=C\c1ccc(O)c(O)c1)C(=O)NCCCc1ccccc1
inactive: [1] 1.8% | [2] 1.2% | [3] -2.8%

CCNC(=O)C12CCC(C)(C(=O)O1)C2(C)C (centres undefined)
inactive: [1] -1% | [2] -1% | [3] -7.4%

COC(=O)c1cc(=O)c2ccc(OC)cc2o1
inactive: [1] -4.1% | [2] -0.9% | [3] 2.2%

O=[N+]([O-])c1cccc2cn[nH]c12
inactive: [1] 6.9% | [2] 3% | [3] 6.3%

COC(=O)c1ccc(=O)n(Cc2ccco2)c1
inactive: [1] 3.3% | [2] -0.2% | [3] 3.8%

COc1ccc(-c2cc(=O)oc3c(C)c(O)c(CN(C)C)cc23)cc1
inactive: [1] 11.3% | [2] 0.6% | [3] -2.1%

COCCCN1C(=O)C(=O)/C(=C(/O)c2ccc3c(c2)CC(C)O3)C1c1cccnc1 (centres undefined)
inactive: [1] -3% | [2] -2.1% | [3] 3.5%

Cn1c2[n+](c3ccc(Cl)cc3c1=O)Cc1ccccc1-2
inactive: [1] 0.8% | [2] -1% | [3] -7.8%

O=C(Nc1ccc(F)c([N+](=O)[O-])c1)c1ccc2c(c1)OCCO2
inactive: [1] -3.7% | [2] -2.7% | [3] -7.5%

Cc1ccc(OCCCCn2ccnc2C)c(C)c1
inactive: [1] -5.4% | [2] -1.6% | [3] -1.6%

O=C(NCc1ccco1)/C(=C\C=C\c1ccccc1)NC(=O)c1ccccc1Br
inactive: [1] -0.5% | [2] 0% | [3] 1.6%

Cc1ccc(S(=O)(=O)NC(C(=O)Oc2cc3oc(=O)cc(C)c3cc2Cl)C(C)C)cc1 (centres undefined)
inactive: [1] 0.5% | [2] 0.5% | [3] -3.2%

COc1cc(C2Nc3ccccc3NC3=C2C(=O)CC(c2ccc(OC)c(OC)c2)C3)ccc1O (centres undefined)
inactive: [1] -5.5% | [2] -0.9% | [3] 0%

COc1cc(NC(=O)N[C@@H](Cc2ccccc2)C(=O)O)cc(OC)c1
inactive: [1] 1.2% | [2] 0.4% | [3] -2.8%

COC(=O)c1cc(-c2ccc(C)o2)nc2ccccc12
inactive: [1] 1.8% | [2] 2% | [3] 2.2%

CC(=O)[C@@H]1[C@@H](C(=O)c2ccc(C)cc2)[C@]2(C(=O)Nc3ccccc32)[C@H]2C=Cc3cc(F)ccc3N12
inactive: [1] 2.2% | [2] 1.6% | [3] -6.9%

Cc1cc(=O)oc2c(CN(C)Cc3ccccc3)c(O)ccc12
inactive: [1] -0.2% | [2] -0.7% | [3] -3.4%

COc1ccc2c(c1)C=CC1(O2)N(CCO)c2ccccc2C1(C)C (centres undefined)
inactive: [1] 3% | [2] -0.7% | [3] -7.3%

CCOc1ccc(CC2CCC(=O)NC2=O)cc1 (centres undefined)
inactive: [1] -3% | [2] -0.5% | [3] -1.5%

CC[C@H](CO)NCCN[C@H](CC)CO
inactive: [1] 2.2% | [2] -1.2% | [3] -10%

Cc1ccsc1C1NC(=O)c2ccccc2N1 (centres undefined)
inactive: [1] -6.7% | [2] -1.3% | [3] -5.3%

Reference: PubChem BioAssay
